# From PubChem BioAssay (NCATS)
# Records with an inconclusive call do not appear. Where a call stands in place of a potency, no number is given. The source made the active and inactive calls. Calls follow the shape of the dose curve; as a rule, active = well fitted cell-killing curve with a large enough effect; inconclusive = small, poorly fitted or top-dose-only effect; inactive = flat fitted curve, though single readings scatter.
# Test: Cell Viability - LYMP2-015 (AID 971)
# Conditions: LYMP2-015 lymphoblastoid cell viability; series mostly up to 92.2 µM
# Summary of the method: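 Cytotoxicity readout: decrease in intracellular ATP (CellTiter-Glo luminescence) in 2500 LYMP2-015 lymphoblastoid cells/well after 24 h compound exposure at 37 C. Concentration-response data fitted with the standard Hill equation to give AC50.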
# Also: nearly all actives have a fitted effect of over 55% in size.
# Potency is read from the fitted curve at half-maximal effect.
row,SMILES,Potency
1,O=C(O)C(Br)Br,inactive
2,Cc1ccc(OP(=O)(Oc2ccc(C)cc2)Oc2ccc(C)cc2)cc1,inactive
3,Oc1c(Cl)c(Cl)cc(Cl)c1Cl,inactive
4,Nc1ccc(Cc2ccc(N)c(Cl)c2)cc1Cl,inactive
5,Brc1ccc(Oc2ccc(Br)cc2Br)c(Br)c1,inactive
6,O=[N+]([O-])c1c(Cl)c(Cl)c(Cl)c(Cl)c1Cl,inactive
7,CN1CSC(=S)N(C)C1,31.6 µM (active)
8,ClCC(Cl)Cl,inactive
9,CC(C)Br,inactive
10,O=[N+]([O-])c1ccc(O)c([N+](=O)[O-])c1,inactive
11,CC(C)[N+](=O)[O-],inactive
12,CCCC[N+](=O)[O-],inactive
13,Cc1cc(-c2cc(C)c(N)c(C)c2)cc(C)c1N,inactive
14,CCN(N=O)C(N)=O,inactive
15,N#CC(Cl)(Cl)Cl,inactive
16,O=C(O)C(Br)CBr (stereo not given),inactive
17,Nc1c(Br)cc([N+](=O)[O-])cc1[N+](=O)[O-],inactive

row,SMILES,Potency
1,Cc1cc(C)cc(OP(=O)(Oc2cc(C)cc(C)c2)Oc2cc(C)cc(C)c2)c1,inactive
2,O=C(O)C(Cl)Br (stereo not given),inactive
3,COP(=S)(OC)SCn1nnc2ccccc2c1=O,inactive
4,Nc1ccc([N+](=O)[O-])cc1N,inactive
5,O=C(O)c1cccc(Cl)c1,inactive
6,Cc1cc(N=Nc2ccccc2C)ccc1N,inactive
7,OCCCCO,inactive
8,O=[N+]([O-])c1cc(Cl)c(Cl)c(Cl)c1,inactive
9,CC(C)(COCC1CO1)COCC1CO1 (stereo not given),inactive
10,Cc1ccc2c(c1N)C(=O)c1ccccc1C2=O,inactive
11,COc1ccccc1N,inactive
12,CC(C)(C)OOC(=O)c1ccccc1,inactive
13,c1ccc(N=NNc2ccccc2)cc1,inactive
14,COC(C)(C)C,inactive
15,C(CCOCC1CO1)COCC1CO1 (stereo not given),inactive
16,CN(C)c1ccc(N)cc1,50.1 µM (active)
17,O=[N+]([O-])/C=C/c1ccccc1,39.8 µM (active)

# Test: Cell Viability - LYMP2-017 (AID 972);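 also: cells exposed to compound for 24 hours at 37 °C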
# Conditions: LYMP2-017 lymphoblastoid cell viability; series mostly up to 92.2 µM
# Summary of the method: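 CellTiter-Glo luminescence (cellular ATP, 30 min RT) measured cytotoxicity after 24 hr compound treatment at 37 C. Cells were a human lymphoblastoid line, LYMP2-017, plated at 2500/well and incubated 5 hr first; concentration-response fitted with Hill equation for AC50.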
row,SMILES,Potency
1,O=C(O)C(Br)Br,inactive
2,Oc1c(Cl)c(Cl)cc(Cl)c1Cl,inactive
3,Nc1ccc(Cc2ccc(N)c(Cl)c2)cc1Cl,inactive
4,Brc1ccc(Oc2ccc(Br)cc2Br)c(Br)c1,inactive
5,O=[N+]([O-])c1c(Cl)c(Cl)c(Cl)c(Cl)c1Cl,inactive
6,CN1CSC(=S)N(C)C1,25.1 µM (active)
7,ClCC(Cl)Cl,inactive
8,CC(C)Br,inactive
9,O=[N+]([O-])c1ccc(O)c([N+](=O)[O-])c1,inactive
10,CC(C)[N+](=O)[O-],inactive
11,Cc1cc(-c2cc(C)c(N)c(C)c2)cc(C)c1N,inactive
12,Nc1cc(Cl)ccc1O,inactive
13,CCN(N=O)C(N)=O,inactive
14,N#CC(Cl)(Cl)Cl,inactive
15,CCCCC(CC)COC(=O)c1ccc(C(=O)OCC(CC)CCCC)c(C(=O)OCC(CC)CCCC)c1 (stereo not given),inactive
16,O=C(O)C(Br)CBr (stereo not given),inactive

row,SMILES,Potency
1,Nc1c(Br)cc([N+](=O)[O-])cc1[N+](=O)[O-],inactive
2,Cc1cc(C)cc(OP(=O)(Oc2cc(C)cc(C)c2)Oc2cc(C)cc(C)c2)c1,inactive
3,N#CC(Br)Br,39.8 µM (active)
4,O=C(O)C(Cl)Br (stereo not given),inactive
5,Nc1ccc([N+](=O)[O-])cc1N,inactive
6,O=C(O)c1cccc(Cl)c1,inactive
7,Cc1cc(N=Nc2ccccc2C)ccc1N,inactive
8,OCCCCO,inactive
9,O=[N+]([O-])c1cc(Cl)c(Cl)c(Cl)c1,inactive
10,Cc1ccc2c(c1N)C(=O)c1ccccc1C2=O,inactive
11,COc1ccccc1N,inactive
12,CC(C)(C)OOC(=O)c1ccccc1,inactive
13,COC(C)(C)C,inactive
14,CN(C)c1ccc(N)cc1,50.1 µM (active)
15,O=[N+]([O-])/C=C/c1ccccc1,50.1 µM (active)
